From PubChem BioAssay AID540361 (National Center for Advancing Translational Sciences (NCATS), 2011)
Results filed as inconclusive are left out. Active and inactive are the calls of the source. Calls follow the shape of the dose curve; as a rule, active = well fitted curve in the direction sought with a large enough effect; inconclusive = small, poorly fitted or top-dose-only effect, or another doubt; inactive = no such curve, though single readings can be large or run the other way.

What follows are compounds tested against Alpha-galactosidase A (Homo sapiens) (UniProt P06280) (assay: Activators of Human alpha-Glucosidase as a Potential Chaperone Treatment of Pompe Disease: Alpha-Galactosidase Counter Screen). Conditions: purified human alpha-galactosidase, 4-MU fluorogenic substrate; series mostly up to 57.1 µM.
Alpha-galactosidase A (Homo sapiens), sequence (P06280 whole entry, looked up): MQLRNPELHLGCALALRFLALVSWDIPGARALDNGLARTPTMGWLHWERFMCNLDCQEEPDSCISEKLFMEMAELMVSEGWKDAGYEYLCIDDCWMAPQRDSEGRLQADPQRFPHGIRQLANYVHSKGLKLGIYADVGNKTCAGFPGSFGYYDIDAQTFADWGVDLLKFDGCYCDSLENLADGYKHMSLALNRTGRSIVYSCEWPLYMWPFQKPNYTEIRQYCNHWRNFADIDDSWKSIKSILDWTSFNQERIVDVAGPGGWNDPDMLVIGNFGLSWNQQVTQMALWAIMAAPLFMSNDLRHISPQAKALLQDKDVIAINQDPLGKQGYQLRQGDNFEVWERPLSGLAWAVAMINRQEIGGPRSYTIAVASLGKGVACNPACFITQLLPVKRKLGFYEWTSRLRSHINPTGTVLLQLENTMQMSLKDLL
Source text: Alpha-glucosidase is responsible for hydrolysis of terminal, non-reducing 1,4-linked alpha-D-glucose residues with release of alpha-D-glucose. It is a lysosomal hydrolase that is required for the degradation of a small percentage (1-3%) of cellular glycogen in human. Deficiency of this enzyme results in glycogen-storage disease type II (GSDII), also referred to as Pompe disease, an autosomal recessive disorder. Structurally normal glycogen is accumulated in lysosomes and cytoplasm in affected patients, primarily in muscle tissues. Excessive glycogen storage within lysosomes may interrupt normal functioning of other organelles and leads to cellular injury. In turn, this leads to enlargement and dysfunction of the entire organ involved (eg, cardiomyopathy and muscle weakness). It has reported that the improper folding and trafficking of alpha-glucosidase resulting from the genetic mutations may account for a significant number of Pompe patients. […] After screening for activators for alpha-glucosidase, we used this counter screen against alpha-galactosidase to test for specificity of the hits. NIH Chemical Genomics Center [NCGC] NIH Molecular Libraries Probe Production Centers Network [MLPCN] MLPCN Grant: MH086442-01 Assay Submitter (PI): Wei Zheng
This is a fluorogenic enzyme assay with 4-methylumbelliferyl-[…] as the substrate and human alpha-galactosidase as the enzyme preparation. Upon the hydrolysis of this fluorogenic substrate, the resulting product, 1. 4-methyllumbelliferone, can be excited at 365 nm and emits at 440 nm which can be detected by a standard fluorescence plate reader. Data were normalized to the controls for basal activity (without enzyme) and 100% activity (with enzyme). In the AC50 values were determined from concentration-response data modeled with the standard Hill equation. Assay buffer: 50 mM citric acid (titrated with potassium phosphate to pH 5.0), 0.005% Tween-20, pH 5.0. (pH 5.0 is an optimal condition for this enzyme assay) 1536-well assay protocol for the human alpha-galactosidase: (1) Add 2 ul/well of enzyme (4 nM final) (2) Add 23 nL compounds in DMSO solution. The final titration was 0.7 nM to 77 uM. (3) Add 1 ul of substrate (400 uM final) (4) Incubate at room temperature for 20 min. (5) Add 2 ul stop solution (1M NaOH and 1M Glycine mixture, pH 10) (6) Detect the assay plate in a ViewLux plate reader (PerkinElmer) with Ex=365 nm and Em=440nm. Keywords: Alpha-glucosidase, Pompe Disease, pharmacological chaperone, chaperone therapy, high throughput screening, alpha-glucosidase inhibitor, MLSMR, MLSCN, NIH Roadmap, qHTS and NCGC
`CCCN1CNc2c(c(=O)[nH]c(=S)n2CCC(C)(C)C)C1` was tested, and the outcome was “inactive”.
With `O=S(=O)(c1ccc(Cl)cc1)N1CCN(c2nc(-c3cccs3)nc3ccccc23)CC1` the outcome was “inactive”.
For `O=S(=O)(c1ccc(Cl)cc1)N1CCN(c2nc(Nc3cc(Cl)ccc3O)nc3ccccc23)CC1`, the outcome was “inactive”.
For `COc1ccc(CCc2c[nH]c(=O)c3cncnc23)cc1OC`, the outcome was “inactive”.
`CCCN1CNc2c(c(=O)[nH]c(=S)n2CCc2ccc3c(c2)OCCO3)C1` was tested, and the outcome was “inactive”.
With `COc1ccc(CCn2c3c(c(=O)[nH]c2=S)CN(C)CN3)cc1OC` the outcome was “inactive”.
`CCCN1CNc2c(c(=O)[nH]c(=S)n2Cc2ccc(OC)c(OC)c2)C1` was tested, and the outcome was “inactive”.
For `CCCN1CNc2c(c(=O)[nH]c(=S)n2CCc2cccc(C)c2C)C1`, the outcome was “inactive”.
In the case of `COc1ccc(C#Cc2c[nH]c(=O)c3cncnc23)cc1OC`, the outcome was “inactive”.
With `COc1ccc(CCn2c3c(c(=O)[nH]c2=S)CN(C(C)C)CN3)cc1OC` the outcome was “inactive”.
`COc1ccc(C#Cc2cnc(Cl)c3cncnc23)cc1OC` was tested, and the outcome was “inactive”.
In the case of `CCCN1CNc2c(c(=O)[nH]c(=S)n2CCc2ccsc2)C1`, the outcome was “inactive”.
For `OCCNc1nc(-c2cccs2)nc2ccccc12`, the outcome was “inactive”.
`COc1ccc(CCn2c(=S)[nH]c(=O)c3nccnc32)cc1OC` was tested, and the outcome was “inactive”.
In the case of `CCCN1CNc2c(c(=O)[nH]c(=S)n2CCc2ccc(C)c(C)c2)C1`, the outcome was “inactive”.
With `c1csc(-c2nc(NCC3CCCO3)c3ccccc3n2)c1` (stereo unspecified) the outcome was “inactive”.
For `CCCN1CNc2c(c(=O)[nH]c(=S)n2CCc2cc(C)ccc2C)C1`, the outcome was “inactive”.
`CCCN1CNc2c(c(=O)[nH]c(=O)n2CCc2ccc(OC)c(OC)c2)C1` was tested, and the outcome was “inactive”.
`CCCN1CNc2c(c(=O)[nH]c(=S)n2CCc2c(C)cccc2C)C1` was tested, and the outcome was “inactive”.
In the case of `COc1ccc(CCn2c3c(c(=O)[nH]c2=S)CN(c2ccccc2)CN3)cc1OC`, the outcome was “inactive”.
`COc1ccc(CCn2c(=S)[nH]c(=O)c3c(C)cc(C)nc32)cc1OC` was tested, and the outcome was “inactive”.
